Experimental data taken from PubChem BioAssay (NCATS).
A number with no mark means an inactive call. Inconclusive results are not listed. Calls of active or inactive are those of the source. Unless noted, the call rests on the fitted dose curve; in most records, active means well fitted curve in either direction with a large enough effect (not every such curve was filed as active); inconclusive means small, poorly fitted or top-dose-only effect, or another doubt; inactive means flat fitted curve, though single readings scatter.

Legend:
[1] = biological target: Lysosomal acid glucosylceramidase (Homo sapiens) (UniProt P04062); assay: Glucocerebrosidase-p2 (AID 348; in the data active means potency below about 10 µM; further: potency means the concentration at half of the fitted maximal effect); settings: purified GBA, blue fluorogenic substrate, 40 min
In short: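 Compounds titrated from 0.6 nM upwards against 0.2 nM enzyme in pH 5.9 citric acid/KH2PO4, taurocholate, tween-20; blue fluorogenic substrate 80 uM, 40 min room temperature, stopped and read Ex 365/Em 440 for AC50.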

[2] = AP1 Signaling Pathway (AID 357); settings: ME-180 AP-1-bla reporter, EGF-induced, beta-lactamase ratio, 5 h; at 7.69 µM (top of the series) unless noted;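 further: ME-180 reporter cells stimulated with EGF at its EC50 level; on the % scale 0 is the no-effect control and ±100 the full control effect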
In short: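 In this screen, ME-180 cells in Opti-MEM with 0.5% dialyzed FBS received EC50 EGF and compound titrations for 5 h. AP-1 reporter beta-lactamase was detected via CCF4 ratio, giving AC50 for positive and negative modulators.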

[3] = biological target: Cytochrome P450 1A2 (Homo sapiens) (UniProt P05177); assay: p450-cyp1a2 (AID 410; calls by dose curve; further: potency means the concentration at half of the fitted maximal effect;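 on activity change, negative = inhibition: -100% = full effect of reference inhibitor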); settings: recombinant CYP1A2, luciferin-ME demethylation, luminescence; series mostly up to 57 µM
In short: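 Human CYP1A2 (20nM) demethylated Luciferin-ME at its Km (100uM) in 100mM KPO4. After 10 min compound preincubation, NADPH regeneration ran the reaction 60 min at room temperature. Luciferin was read by luminescence, normalized to 57 uM furafylline.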

[4] = Stat Signaling Pathway (AID 446); settings: ME-180 SIE beta-lactamase reporter, IL-6 stimulated, 5 h; at 7.69 µM (top of the series) unless noted;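 further: ME-180 cervical cancer cells given 40 pM IL-6 alongside compound; SIE-controlled beta-lactamase reporter measured as 460/530 nm FRET emission ratio; on the % scale 0 is the no-effect control and ±100 the full control effect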
In short: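 Screening format detects activators and inhibitors alike: ME-180 SIE-bla cells stimulated at 40 pM IL-6 for 5 hrs with compound, then dual-emission beta-lactamase read at 405 nm excitation.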

[5] = biological target: Glucocorticoid receptor (Homo sapiens) (UniProt P04150); assay: GR-EFC Redistribution (AID 451; calls by dose curve; further: potency means the concentration at half of the fitted maximal effect); settings: CHO-K1 GR-EFC translocation, beta-gal luminescence, 2 h
In short: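 CHO-K1 cells expressing nuclear EA and GR-ED fragments of b-gal; compounds titrated up to 46 uM final, 2 h at 37 C. GR nuclear translocation read as complemented b-gal luminescence after 1 h RT detection.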

[6] = biological target: Mitogen-activated protein kinase 10 (Mus musculus) (UniProt Q61831); assay: JNK3 AlphaScreen Assay (AID 530); settings: JNK3 lysate, c-Jun phosphorylation; series mostly up to 57.1 µM;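 further: kinase came from lysate of stimulated human HepG2 cells; signal reports phosphorylation of biotinylated GST-cJun 1-79 at Ser73 with 10 µM ATP; on the % scale 0 is the no-effect control and ±100 the full control effect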
In short: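 qHTS format: compounds tested as titrations against IL-1beta/TNF-alpha-activated HepG2 lysate JNK3 with biotin-GST-cJun substrate and 10 uM ATP at room temperature. Loss of anti-phospho-cJun AlphaScreen signal indicates inhibition.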

[7] = biological target: 3',5'-cyclic-AMP phosphodiesterase 4B (Homo sapiens) (UniProt Q07343); assay: qHTS Assay for Inhibitors of PDE-IV (AID 607; active means well fitted activation curve with a large enough effect in the main read-out, with a control signal flat, not every such curve was filed as active; further: % of control where 0% means no effect); settings: HEK293 ACTOne CNG channel cells, membrane potential fluorescence; series mostly up to 22.9 µM
In short: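 The readout is membrane depolarisation from a cAMP-sensing CNG channel, detected with a potential dye at ex 535/em 590. Cells were HEK293-derived (endogenous PDE-IV) at 1000 cells/well, titrated up to 22.9 uM final.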

[8] = biological target: Cytochrome P450 3A4 (Homo sapiens) (UniProt P08684); assay: qHTS Assay for Activators of Cytochrome P450 3A4 (AID 885; active means well fitted curve in the direction sought with a large enough effect; an effect the other way counts as inactive or inconclusive; further: nearly all actives have a fitted effect of over 65% in size); settings: recombinant CYP3A4, Luciferin-PPXE luminescence, 60 min; series mostly up to 57.1 µM
In short: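 Steps: enzyme/substrate mix dispensed; compound added, 10 min RT; NADPH regeneration solution added, 60 min RT; luciferin detection buffer stops reaction; 20 min later luminescence measured.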

[9] = biological target: Cytochrome P450 2D6 (Homo sapiens) (UniProt P10635); assay: qHTS Assay for Inhibitors and Substrates of Cytochrome P450 2D6 (AID 891; active means well fitted curve in the direction sought with a large enough effect; an effect the other way counts as inactive or inconclusive; further: nearly all actives have a fitted effect of over 60% in size; further: potency means the concentration at half of the fitted maximal effect); settings: recombinant CYP2D6, luciferin-ME EGE luminescence; series mostly up to 57.1 µM
In short: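 Human CYP2D6 (5 nM) with 30 uM Luciferin-ME EGE (at Km) in 100 mM KPO4, compound preincubated 10 min, then NADPH regeneration system for 60 min at room temperature. Luciferin read by luminescence; normalized to 1.43 uM quinidine.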

[10] = Primary qHTS for small molecule stabilizers of the endoplasmic reticulum resident proteome: Secreted ER Calcium Modulated Protein (SERCaMP) assay (AID 1508630; active means well fitted curve in the direction sought with a large enough effect; an effect the other way counts as inactive or inconclusive; further: on the % scale 0 is the no-effect control and ±100 the full control effect); settings: SH-SY5Y GLuc-SERCaMP (Gaussia luciferase released on ER calcium loss) secretion, thapsigargin, luminescence; series mostly up to 38.4 µM
In short: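 GLuc-SERCaMP-expressing SH-SY5Y cells, pretreated 16 h with compound, are challenged with thapsigargin to empty ER calcium stores; after 4 h, coelenterazine is added directly to the medium and luminescence is imaged.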

[11] = biological target: Cytochrome P450 2C9 (Homo sapiens) (UniProt P11712); assay: qHTS Assay for Inhibitors and Substrates of Cytochrome P450 2C9 (AID 883; active means well fitted curve in the direction sought with a large enough effect; an effect the other way counts as inactive or inconclusive; further: on the % scale 0 is the no-effect control and ±100 the full control effect; nearly all actives have a fitted effect of over 60% in size); settings: recombinant CYP2C9, luciferin-H luminescence, 60 min; series mostly up to 57.1 µM
In short: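 Human CYP2C9 (10nM) with Luciferin-H at 100uM (its KM) in 25mM KPO4; compound preincubated 10 min at 37C, then NADPH regeneration for 60 min at 37C. Luciferin read by luminescence after detection reagent; normalized to 57uM sulphaphenazole as full inhibition.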

[12] = biological target: Cytochrome P450 2C19 (Homo sapiens) (UniProt P33261); assay: qHTS Assay for Inhibitors and Substrates of Cytochrome P450 2C19 (AID 899; active means well fitted curve in the direction sought with a large enough effect; an effect the other way counts as inactive or inconclusive; further: on the % scale 0 is the no-effect control and ±100 the full control effect; nearly all actives have a fitted effect of over 60% in size); settings: recombinant CYP2C19, luciferin-H EGE luminescence; series mostly up to 57.1 µM
In short: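 5 nM human CYP2C19 with 10uM Luciferin-H EGE (at KM) in 50mM KPO4, compound preincubated 10 min at 37C, then NADPH regeneration for 60 min at 37C. Luciferin read by luminescence after detection reagent; normalized to 57uM ketoconazole as full inhibition.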

[13] = biological target: Glucocorticoid receptor (Homo sapiens) (UniProt P04150); assay: GR-GFP Redistribution (AID 450;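 active means compounds whose dose series gives a full or clear partial fitted curve of increased nuclear translocation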; further: potency means the concentration at half of the fitted maximal effect); settings: U2OS GR-GFP nuclear translocation, laser cytometry, 2 h
[14] = NFAT Signaling Pathway (AID 444); settings: Jurkat NFAT-bla M1, carbachol, beta-lactamase ratio, 5 h; at 7.69 µM (top of the series) unless noted
In short: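 Jurkat cells with NFAT-driven β-lactamase reporter and co-expressed M1 receptor, stimulated with carbachol (final 1 uM, ~EC50), compound titration, 5 h at 37 °C. CCF4 loaded 1 h at RT; 460/530 nm ratio gave %activity and AC50.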

[15] = qHTS Assay for Identification of Small Molecule Agonists for Hypoxia Response Element Signaling Pathway (AID 914; active means well fitted activation curve with a large enough effect in the signal ratio, with a control signal flat, not every such curve was filed as active; the % refers to the signal ratio; further: % of control where 0% means no effect); settings: ME-180 (cervical carcinoma) HRE-bla reporter, beta-lactamase ratio, CoCl2, 17 h; activation: hits give high values
In short: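 Read-out: CCF4 FRET ratio of 460nm to 530nm emission (excitation 405nm) after 2.5 hours at room temperature, taken from HRE-bla ME-180 cells that had been exposed to compound and EC50 CoCl2 for 17 hours.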

[16] = biological target: Ubiquitin carboxyl-terminal hydrolase 1 (Homo sapiens) (UniProt O94782); assay: Inhibitors of USP1/UAF1: Pilot qHTS (AID 504865; active means well fitted curve in the direction sought with a large enough effect; an effect the other way counts as inactive or inconclusive;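 further: rhodamine fluorescence freed from ubiquitin-rhodamine substrate followed over time; top concentration of the series differs between compounds; on the % scale 0 is the no-effect control and ±100 the full control effect; nearly all actives have a fitted effect of over 35% in size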); settings: purified USP1/UAF1, Ub-rhodamine cleavage fluorescence; series mostly up to 54.9 µM
In short: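 1nM USP1/UAF1 + cpd, 15 min RT; start w/ Ub-Rho 150nM final; kinetic FL 480/540 nm, 6 reads q60 s. Buffer 50mM HEPES pH 7.8, 0.5mM EDTA, 1mM TCEP, 0.01% Tween-20, 0.1 mg/ml BSA.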

Sequence of Cytochrome P450 1A2 (Homo sapiens) (P05177 whole entry, looked up): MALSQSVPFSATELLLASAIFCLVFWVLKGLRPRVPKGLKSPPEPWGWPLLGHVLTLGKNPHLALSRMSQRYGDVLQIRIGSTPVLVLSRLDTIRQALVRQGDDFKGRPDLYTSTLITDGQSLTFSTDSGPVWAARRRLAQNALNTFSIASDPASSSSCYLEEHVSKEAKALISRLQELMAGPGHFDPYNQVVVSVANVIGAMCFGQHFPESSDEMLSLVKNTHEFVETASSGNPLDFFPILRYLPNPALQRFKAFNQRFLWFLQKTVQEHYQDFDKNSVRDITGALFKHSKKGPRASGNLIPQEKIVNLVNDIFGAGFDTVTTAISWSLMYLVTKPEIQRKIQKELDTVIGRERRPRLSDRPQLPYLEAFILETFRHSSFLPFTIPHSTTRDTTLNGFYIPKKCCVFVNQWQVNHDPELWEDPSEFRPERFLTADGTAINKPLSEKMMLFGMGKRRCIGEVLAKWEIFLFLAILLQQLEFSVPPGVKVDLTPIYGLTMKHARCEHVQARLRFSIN
Sequence of Lysosomal acid glucosylceramidase (Homo sapiens) (P04062 whole entry, looked up): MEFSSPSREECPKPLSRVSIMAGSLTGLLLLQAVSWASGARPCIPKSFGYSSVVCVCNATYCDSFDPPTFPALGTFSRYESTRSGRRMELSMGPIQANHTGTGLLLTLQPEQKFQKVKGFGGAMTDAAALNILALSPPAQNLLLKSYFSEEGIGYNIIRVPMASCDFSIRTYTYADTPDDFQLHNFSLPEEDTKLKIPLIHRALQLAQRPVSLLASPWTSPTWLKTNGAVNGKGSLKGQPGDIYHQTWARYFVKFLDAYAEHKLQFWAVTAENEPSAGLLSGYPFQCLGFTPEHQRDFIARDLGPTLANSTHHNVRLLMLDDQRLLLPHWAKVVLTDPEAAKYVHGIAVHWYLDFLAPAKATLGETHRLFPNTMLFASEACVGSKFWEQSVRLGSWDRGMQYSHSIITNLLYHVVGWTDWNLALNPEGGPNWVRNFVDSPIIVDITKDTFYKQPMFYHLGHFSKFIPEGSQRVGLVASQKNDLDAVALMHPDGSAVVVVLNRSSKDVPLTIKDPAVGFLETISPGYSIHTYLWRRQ
Sequence of Glucocorticoid receptor (Homo sapiens) (P04150 whole entry, looked up, the tested form may be a part): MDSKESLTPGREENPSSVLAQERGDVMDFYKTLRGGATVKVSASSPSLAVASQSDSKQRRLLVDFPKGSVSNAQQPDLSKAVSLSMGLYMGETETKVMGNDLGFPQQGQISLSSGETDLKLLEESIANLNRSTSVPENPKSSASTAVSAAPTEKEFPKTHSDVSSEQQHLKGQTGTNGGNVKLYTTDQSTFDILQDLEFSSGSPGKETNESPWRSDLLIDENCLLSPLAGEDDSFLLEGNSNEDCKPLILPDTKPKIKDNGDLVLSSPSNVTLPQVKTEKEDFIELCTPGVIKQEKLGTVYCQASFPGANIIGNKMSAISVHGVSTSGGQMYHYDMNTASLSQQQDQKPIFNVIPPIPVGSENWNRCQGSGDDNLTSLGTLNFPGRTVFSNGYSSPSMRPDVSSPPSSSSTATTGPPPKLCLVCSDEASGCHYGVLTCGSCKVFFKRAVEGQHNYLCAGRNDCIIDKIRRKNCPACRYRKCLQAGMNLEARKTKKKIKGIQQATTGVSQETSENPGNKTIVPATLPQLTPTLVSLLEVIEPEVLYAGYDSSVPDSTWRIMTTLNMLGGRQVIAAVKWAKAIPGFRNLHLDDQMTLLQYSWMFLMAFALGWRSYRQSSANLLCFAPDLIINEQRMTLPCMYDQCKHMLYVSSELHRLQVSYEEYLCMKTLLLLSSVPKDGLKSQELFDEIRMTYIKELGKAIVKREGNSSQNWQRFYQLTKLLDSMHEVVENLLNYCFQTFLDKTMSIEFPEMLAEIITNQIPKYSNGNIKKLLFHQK
Sequence of Cytochrome P450 3A4 (Homo sapiens) (P08684 whole entry, looked up): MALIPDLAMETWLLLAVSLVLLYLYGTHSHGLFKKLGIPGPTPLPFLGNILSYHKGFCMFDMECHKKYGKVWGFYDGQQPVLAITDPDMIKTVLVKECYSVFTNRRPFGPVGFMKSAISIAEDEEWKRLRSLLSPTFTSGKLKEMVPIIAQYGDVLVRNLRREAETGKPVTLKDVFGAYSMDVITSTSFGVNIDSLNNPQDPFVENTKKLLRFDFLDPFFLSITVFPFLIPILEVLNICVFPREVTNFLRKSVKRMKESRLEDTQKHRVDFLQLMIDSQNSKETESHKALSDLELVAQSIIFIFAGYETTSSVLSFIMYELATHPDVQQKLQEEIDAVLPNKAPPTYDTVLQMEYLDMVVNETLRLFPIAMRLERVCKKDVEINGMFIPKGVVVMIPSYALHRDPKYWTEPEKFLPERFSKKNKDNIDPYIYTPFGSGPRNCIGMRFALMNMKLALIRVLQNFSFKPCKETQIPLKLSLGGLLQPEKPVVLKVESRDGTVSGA
Sequence of 3',5'-cyclic-AMP phosphodiesterase 4B (Homo sapiens) (Q07343 whole entry, looked up): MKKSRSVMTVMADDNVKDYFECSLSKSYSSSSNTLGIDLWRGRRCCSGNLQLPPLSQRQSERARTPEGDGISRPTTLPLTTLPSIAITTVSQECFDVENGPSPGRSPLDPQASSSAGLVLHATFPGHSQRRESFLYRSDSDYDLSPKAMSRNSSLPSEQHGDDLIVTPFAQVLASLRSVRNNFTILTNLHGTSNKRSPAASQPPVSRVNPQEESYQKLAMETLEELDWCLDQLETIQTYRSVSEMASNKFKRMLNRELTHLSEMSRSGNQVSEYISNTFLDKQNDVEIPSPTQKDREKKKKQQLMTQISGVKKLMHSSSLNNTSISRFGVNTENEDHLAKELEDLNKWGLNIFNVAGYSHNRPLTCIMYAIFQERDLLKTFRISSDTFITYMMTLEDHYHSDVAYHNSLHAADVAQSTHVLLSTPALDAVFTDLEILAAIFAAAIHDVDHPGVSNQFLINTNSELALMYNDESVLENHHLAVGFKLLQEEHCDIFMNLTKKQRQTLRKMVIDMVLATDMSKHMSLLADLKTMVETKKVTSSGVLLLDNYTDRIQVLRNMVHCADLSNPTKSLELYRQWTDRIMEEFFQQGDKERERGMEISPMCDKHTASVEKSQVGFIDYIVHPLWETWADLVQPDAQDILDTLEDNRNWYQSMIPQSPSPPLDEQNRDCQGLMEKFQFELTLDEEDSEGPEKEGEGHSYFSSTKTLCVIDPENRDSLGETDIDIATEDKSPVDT
Sequence of Cytochrome P450 2C9 (Homo sapiens) (P11712 whole entry, looked up): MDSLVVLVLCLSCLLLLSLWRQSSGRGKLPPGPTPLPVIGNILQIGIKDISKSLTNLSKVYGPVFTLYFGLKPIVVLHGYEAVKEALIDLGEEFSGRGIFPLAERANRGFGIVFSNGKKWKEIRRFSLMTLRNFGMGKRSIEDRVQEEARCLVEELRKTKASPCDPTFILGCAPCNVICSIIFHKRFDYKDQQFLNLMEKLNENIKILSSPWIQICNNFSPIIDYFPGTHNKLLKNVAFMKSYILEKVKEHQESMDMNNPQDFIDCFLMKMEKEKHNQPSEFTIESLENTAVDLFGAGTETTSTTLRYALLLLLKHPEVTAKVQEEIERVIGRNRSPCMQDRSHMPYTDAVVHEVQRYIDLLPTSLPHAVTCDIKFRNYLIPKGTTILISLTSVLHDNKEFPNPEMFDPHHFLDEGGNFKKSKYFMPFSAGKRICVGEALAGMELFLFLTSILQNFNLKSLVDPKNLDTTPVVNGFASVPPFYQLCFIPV
Sequence of Cytochrome P450 2D6 (Homo sapiens) (P10635 whole entry, looked up): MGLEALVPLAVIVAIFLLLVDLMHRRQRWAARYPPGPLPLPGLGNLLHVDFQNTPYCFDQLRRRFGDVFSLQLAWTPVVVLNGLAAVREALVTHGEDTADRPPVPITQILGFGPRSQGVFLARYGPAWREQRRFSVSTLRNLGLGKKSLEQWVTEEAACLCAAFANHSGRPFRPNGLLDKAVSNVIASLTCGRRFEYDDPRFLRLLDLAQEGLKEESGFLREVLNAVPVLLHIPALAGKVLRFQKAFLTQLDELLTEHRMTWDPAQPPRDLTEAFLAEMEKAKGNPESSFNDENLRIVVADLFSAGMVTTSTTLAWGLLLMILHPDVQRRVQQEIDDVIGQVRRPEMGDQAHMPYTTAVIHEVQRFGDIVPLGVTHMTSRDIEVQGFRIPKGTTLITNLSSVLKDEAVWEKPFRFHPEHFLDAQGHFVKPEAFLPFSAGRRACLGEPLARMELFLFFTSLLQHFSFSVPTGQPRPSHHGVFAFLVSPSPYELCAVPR
Sequence of Ubiquitin carboxyl-terminal hydrolase 1 (Homo sapiens) (O94782 whole entry, looked up): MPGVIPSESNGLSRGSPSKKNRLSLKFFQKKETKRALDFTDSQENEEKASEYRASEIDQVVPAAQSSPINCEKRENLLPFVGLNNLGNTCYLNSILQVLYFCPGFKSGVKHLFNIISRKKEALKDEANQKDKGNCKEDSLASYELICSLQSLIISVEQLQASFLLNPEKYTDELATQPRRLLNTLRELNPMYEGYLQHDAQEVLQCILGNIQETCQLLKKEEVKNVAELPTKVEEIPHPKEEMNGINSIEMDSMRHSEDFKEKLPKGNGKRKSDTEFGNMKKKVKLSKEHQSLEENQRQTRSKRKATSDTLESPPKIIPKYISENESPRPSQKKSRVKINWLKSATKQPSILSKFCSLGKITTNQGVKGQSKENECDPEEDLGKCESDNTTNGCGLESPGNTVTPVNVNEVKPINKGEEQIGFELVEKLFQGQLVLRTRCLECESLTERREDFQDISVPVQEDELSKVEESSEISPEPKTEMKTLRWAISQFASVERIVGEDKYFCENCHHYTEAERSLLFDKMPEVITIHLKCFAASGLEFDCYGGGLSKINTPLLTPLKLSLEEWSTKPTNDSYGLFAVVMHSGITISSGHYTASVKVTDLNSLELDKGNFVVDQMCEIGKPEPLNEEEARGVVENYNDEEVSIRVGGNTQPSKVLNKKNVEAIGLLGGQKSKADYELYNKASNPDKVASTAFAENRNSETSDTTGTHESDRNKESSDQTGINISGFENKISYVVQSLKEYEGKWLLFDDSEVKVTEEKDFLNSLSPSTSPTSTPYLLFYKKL

| Structure (SMILES) | Potency [1] | activity change, negative = inhibition [2] | Potency [3] | activity, negative = inhibition [4] | Potency [5] | Potency [6] | Potency [7] | Potency [8] | Potency [9] | outcome [10] | Potency [11] | Potency [12] | Potency [13] | activity change, negative = inhibition [14] | activation [15] | Potency [16] |
| --- | --- | --- | --- | --- | --- | --- | --- | --- | --- | --- | --- | --- | --- | --- | --- | --- |
| COc1ccc(C(=O)N2CCC[C@@]3(CCN(Cc4ccccc4)C3)C2)cc1 | > 11.4 µM | 13% | 12.6 µM (active) | -4.24% | > 46 µM | inactive | inactive | inactive | 7.94 µM (active) | inactive | – | – | – | – | – | – |
| O=C(c1ccco1)N1CCC2(CCCN(c3ccncc3)C2)CC1 | > 11.4 µM | -2.46% | inactive | 3.15% | > 46 µM | inactive | inactive | – | inactive | inactive | inactive | inactive | – | – | – | – |
| O=c1c(CCc2ccccc2)nc2cncnc2n1-c1ccccc1 | > 11.4 µM | -24.4% | 15.8 µM (active) | -17.6% | > 46 µM | inactive | – | inactive | – | inactive | – | – | > 9.22 µM | – | – | – |
| N#Cc1ccc(CN2CCC3(CC2)CCN(C(=O)c2csnn2)CC3)cc1 | > 11.4 µM | 3.47% | inactive | -1.95% | > 46 µM | inactive | inactive | – | – | inactive | – | – | – | – | – | – |
| Cn1c(=O)c(-c2cccs2)nc2cnc(Oc3ccccc3)nc21 | > 11.4 µM | 12.2% | 7.94 µM (active) | – | > 46 µM | – | inactive | – | – | inactive | – | – | – | – | – | – |
| COCCn1c(=O)cnc2cnc(OCc3ccccc3)nc21 | > 11.4 µM | -3.32% | – | 3.06% | > 46 µM | inactive | inactive | inactive | – | inactive | – | – | > 9.22 µM | -3.92% | – | – |
| COCCn1c(=O)c(-c2cc(F)cc(F)c2)nc2cnc(OCc3ccccc3)nc21 | > 11.4 µM | 8.07% | – | -6.5% | > 46 µM | inactive | inactive | – | – | inactive | – | – | > 9.22 µM | -6.33% | – | – |
| O=C(Nc1ccccc1)N1CC2(CCN(C(=O)c3cc(C(F)(F)F)cc(C(F)(F)F)c3)CC2)C1 | > 11.4 µM | 12.7% | inactive | – | > 46 µM | inactive | inactive | – | – | inactive | inactive | – | – | – | – | – |
| N#Cc1cccc(NC(=O)N2CCCC3(CCN(C(=O)c4cc(C(F)(F)F)cc(C(F)(F)F)c4)CC3)C2)c1 | > 11.4 µM | -21.5% | 6.31 µM (active) | -13.7% | > 46 µM | inactive | – | inactive | – | inactive | – | – | – | – | -10.4% | – |
| COc1ccc(Oc2ncc3ncc(=O)n(CCC#N)c3n2)cc1 | > 11.4 µM | -11.3% | – | -8.02% | > 46 µM | inactive | – | – | – | inactive | – | – | > 9.22 µM | -5.59% | – | – |
| COc1ncc2nc(C)c(=O)n(C[C@H]3CCCO3)c2n1 | > 11.4 µM | -6.08% | – | -2.46% | > 46 µM | inactive | inactive | – | – | inactive | – | – | > 9.22 µM | -9.08% | – | – |
| O=c1cnc2cnc(Oc3ccccc3)nc2n1C[C@H]1CCCO1 | > 11.4 µM | -19.1% | – | -8.07% | > 46 µM | inactive | inactive | – | – | inactive | – | – | > 9.22 µM | -3.47% | – | – |
| O=c1c(-c2ccccc2)nc2cncnc2n1Cc1ccc(F)cc1 | > 11.4 µM | -20% | – | -6.53% | > 46 µM | inactive | – | – | – | inactive | – | – | > 9.22 µM | -1.65% | – | – |
| c1cncc(CNc2ccnc(-c3cccnc3)n2)c1 | > 11.4 µM | 8.01% | – | 8.94% | > 46 µM | inactive | inactive | – | – | inactive | – | – | > 46 µM | 10.2% | – | inactive |
